Source: PubChem (National Center for Advancing Translational Sciences (NCATS))
Most compounds without a hit are left out; they make up all but 7.5% or so of the library.
SMN2 splice enh: increases expression of the SMN2 splice variant; HEK293 SMN2-luciferase splicing reporter, luminescence, 30-36 h; 2.8% of 210,000 active; Potency, µM (highest dose often 46.1 µM), for inactives: top-dose activity change, positive = activation, usual class: activators; AID 1458; note: % of control where 0% means no effect; nearly all actives have a fitted effect of over 55% in size
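qHTS luciferase splicing reporter: luminescence rises when SMN2 exon 7 is included in transfected HEK293 cells. Compound exposure lasted 30-36 h at 37C, with 4.5 mM final sodium butyrate as control, followed by a ONE-Glo read.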
ELG1 genotox: induces genotoxicity in HEK293T cells with luciferase-tagged ELG1; Potency, µM (highest dose often 46 µM), for inactives: at the highest dose activity change, positive = activation, most hits filed as activators; HEK293T ELG1-luciferase reporter, luminescence, 16 h; 1.3% of 330,000 active; note: % of control where 0% means no effect; nearly all actives have a fitted effect of over 60% in size
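Screening used a luciferase reporter fused to human ELG1 in HEK293T cells. Luminescence was read on a CCD plate imager after 16 hr exposure and 30 min ONE-Glo incubation.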
KinaseGlo FLuc: Kinase-Glo luciferase inhibition (counter-screen) | 0.28% of 200,000 active | Q27757 | Potency, µM (titrated, usually from 38.3 µM), without a hit: at the highest dose activity change, negative = inhibition, usual class: inhibitors | Kinase-Glo luciferase, ATP luminescence, 8 min; note: % is set by controls: 0 for no effect and ±100 for the full control effect; nearly all actives have a fitted effect of over 60% in size
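Kinase-Glo luciferase light output from ATP and luciferin was measured with 10 uM ATP, within the enzyme's linear range. Buffer: 50 mM imidazole pH 7.2, 50 mM KCl, 7 mM MgCl2, 0.01% Tween 20, 0.05% BSA; luminescence read after 8 min at ambient temperature.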
NPC1 prom act: NPC1 promoter activation; Huh7 NPC1 promoter luciferase reporter, 24 h; Potency, µM (titrated, usually from 9.22 µM), without a hit: top-dose activation, most hits filed as activators; 2.4% of 320,000 active; AID 485313; note: % of control where 0% means no effect; nearly all actives have a fitted effect of over 60% in size
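Stably transfected Huh7 (NPC1 promoter→luciferase), 1500 cells/well in Opti-MEM + 10% FBS, 2 h settle, then compound 24 h at 37 °C. Luminescence after 10 min with Amplite reagent.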
Rab9 prom act: activates the Rab9 promoter | Huh7 Rab9 promoter-luciferase reporter, luminescence, 24 h | Potency, µM (series often up to 9.22 µM), for inactives: top-dose activation, negative = inhibition, most hits filed as activators | 2.8% of 320,000 active | AID 485297; note: % of control where 0% means no effect; nearly all actives have a fitted effect of over 60% in size
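Huh7 cells stably carrying Rab9 promoter–luciferase reporter, plated 1500 cells/well, compound added after 2 h and incubated 24 h at 37 °C; luciferase luminescence then read after 10 min with detection reagent.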
FLuc counter: firefly luciferase modulation, counter-screen for miR-21 project | P08659 | purified FLuc, Km substrates, luminescence inhibition | Potency, µM (titrated, usually from 57.5 µM), inactives show top-dose activity change, negative = inhibition, actives largely listed as inhibitors | 6.9% of 360,000 active;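 note: plate controls were vehicle for no effect and reference inhibitor for full effect; nearly all actives have a fitted effect of over 55% in size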
Target sequence (P08659 whole entry, looked up): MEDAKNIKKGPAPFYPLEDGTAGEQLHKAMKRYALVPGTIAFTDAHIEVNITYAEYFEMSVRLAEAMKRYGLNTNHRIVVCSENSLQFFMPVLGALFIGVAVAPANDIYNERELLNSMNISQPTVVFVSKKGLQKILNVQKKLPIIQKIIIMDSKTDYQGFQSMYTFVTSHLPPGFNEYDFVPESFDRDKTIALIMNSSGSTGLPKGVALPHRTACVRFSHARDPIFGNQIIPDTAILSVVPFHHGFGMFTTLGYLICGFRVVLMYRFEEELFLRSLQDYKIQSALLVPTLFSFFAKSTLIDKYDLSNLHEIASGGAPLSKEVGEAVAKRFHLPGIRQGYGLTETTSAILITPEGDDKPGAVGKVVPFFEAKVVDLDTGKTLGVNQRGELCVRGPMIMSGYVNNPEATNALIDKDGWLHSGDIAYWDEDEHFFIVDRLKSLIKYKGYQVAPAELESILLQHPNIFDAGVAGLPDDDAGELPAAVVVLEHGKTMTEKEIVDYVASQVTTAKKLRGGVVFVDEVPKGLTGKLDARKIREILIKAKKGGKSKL
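Biochemical qHTS of compounds, final roughly 60 µM downward over six points, against 10 nM purified firefly luciferase using Km concentrations of substrates (10 uM D-luciferin, 10 uM ATP) in Tris acetate pH 7.5 buffer; luminescence output.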
Active calls of the source: *; ? = inconclusive; . = not tested or not shown; [ ] = another dose, or the depositor's remark. Calls come from the whole dose curve; as a rule, active = well fitted curve in the direction sought with a large enough effect; inconclusive = small, poorly fitted or top-dose-only effect, or another doubt; inactive = no such curve, though single readings can be large; an effect the other way counts as inactive or inconclusive. Potency is the fitted concentration of half-maximal effect.

SMILES | SMN2 splice enh | ELG1 genotox | KinaseGlo FLuc | NPC1 prom act | Rab9 prom act | FLuc counter
C=CCn1c(=O)c(C(=O)Nc2ccccc2O)c(O)c2ccccc21 | 3% | 1% | -5% | 2% | 7% | ?
COc1ccc(-c2csc(NC(=O)C3=COCCO3)n2)c(OC)c1 | . | 21µM* | . | ? | ? | 24µM*
O=C(Nc1nc2ccccc2c2nc3ccccc3n12)c1ccc(F)cc1 | -22% | -9% | 3% | -2% | -5% | 0%
Cc1ccsc1CN(C(=O)COc1ccc(Br)cc1)C1CCS(=O)(=O)C1 (centres undefined) | 8% | . | . | . | . | 0%
O=C(Nc1ccc2nn(-c3ccc(F)cc3)nc2c1)c1cccnc1 | 8% | 9% | -1% | 19% | 27% | -18%
Cc1cc(C(=O)Nc2cccc(C(=O)O)c2)oc1C | 1.6µM* | ? | ? | ? | ? | 0.54µM*
O=C(Nc1cccc(Br)c1)c1ccc2nc(N3C(=O)CCC3=O)sc2c1 | -15% | -1% | -2% | 15% | 18% | 17µM*
Cc1ccnc(NC(=O)c2c(O)c3ccccc3n(C)c2=O)c1 | 13µM* | ? | -3% | 3.5µM* | 4µM* | 3µM*
COc1ccc(C(=O)OCCc2ccc(O)cc2)cc1 | ? | 13µM* | 3% | ? | ? | 6.7µM*
COc1ccc(-c2cc3ccc(O)c(CN4CCCC4)c3oc2=O)cc1OC | . | . | . | . | . | 15µM*
O=C(O)c1cc(N/N=C/C=C/c2ccccc2[N+](=O)[O-])ccc1Cl | . | ? | . | 1.4µM* | 3.5µM* | 19µM*
O=C(CN1CCCc2ccccc21)N/N=C/c1ccc(O)cc1O | -3% | 21µM* | 2% | -13% | -18% | 15µM*
Oc1ccccc1Nc1ncnc2c1oc1ccccc12 | -1% | ? | 0% | -3% | 6% | -2%
CCc1nnc(/N=C/c2c(O)n(-c3ccc(Cl)cn3)c(=O)c3ccccc23)s1 | -6% | -2% | -1% | 2% | 0% | 2.7µM*
Cc1c(CCC(=O)NCCC(=O)O)c(=O)oc2c(C)c3oc4c(c3cc12)CCCC4 | . | 5% | . | -4% | 12% | ?
Cc1cccc(NC(=S)NNC(=O)c2sccc2C)c1 | -13% | ? | -3% | 1% | ? | 15µM*
Cc1ccccc1NS(=O)(=O)c1ccc2[nH]cc(C(=O)N3CCCC3)c(=O)c2c1 | . | . | . | . | . | 3%
COc1ccccc1N1CCN(C2=Nc3cccc4cccc2c34)CC1 | . | 5% | 0% | ? | ? | 3.4µM*
COc1ccc2oc(=O)c(C(=O)N3CCN(c4ccccc4)CC3)cc2c1 | 15% | 28% | -4% | 3% | 3% | ?
CCCSc1ncc(Cl)c(C(=O)Nc2ccc(S(=O)(=O)N3CCCC(C)C3)cc2)n1 (centres undefined) | -27% | . | . | . | . | -2%
Cc1cc(/C=N/O)c(C)n1-c1ccccc1 | 5%[1.84 µM] | 9% | 0% | 8% | 17% | 17µM*
O=C(Nc1cc(Cl)ccc1N1CCOCC1)c1ccc2c(c1)OCCO2 | -11% | -1% | 1% | 0% | -6% | ?
Cc1ccc(Cn2c(=O)n(CCc3ccccc3)c(=O)c3sc4ccccc4c32)cc1 | 5% | . | . | . | . | -9%
CC1(C)CC(=O)c2cc(OCC(=O)O)ccc2O1 | -5% | 5% | -7% | -3% | 2% | 0%
Cn1c(CCNC(=O)c2ccco2)nc2cc(NC(=O)c3ccco3)ccc21 | 11µM* | ? | -4% | ? | ? | 24µM*
SMILES | SMN2 splice enh | ELG1 genotox | KinaseGlo FLuc | NPC1 prom act | Rab9 prom act | FLuc counter
Cc1ccc2c(c1)N(C(=O)C1CCN(S(=O)(=O)c3c(C)noc3/C=C/c3ccccc3F)CC1)CCO2 | . | . | . | . | . | -4%
O=C(N/N=C/c1cccc(O)c1)c1ccccc1O | . | ? | . | 1% | 8% | 1.5µM*
CCc1ccc(-n2c(C)cc(/C=N/NC(=O)c3ccncc3)c2C)cc1 | -15% | -11% | -1% | 4% | -1% | 12µM*
CN(C)c1ccc(/C=N/N=C2/NC(=O)/C(=C/c3ccc([N+](=O)[O-])cc3)S2)cc1 | 28% | 5% | -3% | ? | ? | 0.11µM*
O=C(Nc1ncccn1)c1ccc(Cl)c([N+](=O)[O-])c1 | . | 3% | . | -4% | 10% | 4%
Cc1ccc(NC(=O)/C(Cl)=C/c2ccccc2)cc1C | ? | ? | -3% | 1.8µM* | 2.5µM* | 0.76µM*
COc1cc(-c2n[nH]c(=S)n2/N=C/c2cccn2C)cc(OC)c1OC | . | ? | . | -3% | -5% | -11%
CC(C)Oc1ccc(C(=O)NCc2cccs2)cc1 | 22% | ? | -2% | 30% | ? | 13µM*
CC(C)CC(=O)Nc1ccc(C(=O)Cn2nc(C(=O)O)c3ccccc3c2=O)cc1 | -17% | 1% | 0% | -1% | 1% | 5%
CN(C)c1ccc(-c2nnc(SCC3CCCO3)n2C)cc1 (centres undefined) | . | ? | 1% | ? | 3.2µM* | ?
COCCNC(=O)C1(CC(C)C)C=CCN1C(=O)c1ccccc1 (centres undefined) | 24% | . | 1% | . | . | .
CC1CCCCC12NC(=O)N(CC(=O)OCC(=O)N(C)C1CCCCC1)C2=O (centres undefined) | . | -3% | . | 1% | -1% | .
COc1cc(NC(=O)Cn2c(=O)n(Cc3ccco3)c(=O)c3sc4ccccc4c32)cc(OC)c1 | 2% | . | . | . | . | -3%
Cn1c(=O)c(C(=O)Nc2ncccc2O)c(O)c2ccccc21 | 24% | ? | -4% | 3.2µM* | ? | ?
c1ccc(-c2cc(-c3ccc(N4CCOCC4)cc3)nc3ccccc23)cc1 | -7% | 9% | 3% | 1% | -1% | 15µM*
O=C(Cn1c(=O)cnc2ccccc21)NC1CCC(O)CC1 (centres undefined) | . | 10% | . | -6% | -4% | 0%
COc1ccc(Oc2ncc3ncc(=O)n(Cc4ccc(F)cc4)c3n2)cc1 | -51% | . | -4% | . | . | .
O=C(OCc1ccccc1)c1ccc(-c2nnn(Cc3ccccc3F)n2)cc1 | 4% | . | . | . | . | -5%
Cc1cc(/C=N/Nc2nc(N)ncc2[N+](=O)[O-])c(C)n1-c1cccc(C(F)(F)F)c1 | . | ? | . | 0.89µM* | 0.45µM* | 1.5µM*
O=c1cc(-c2ccc(F)cc2)[nH][nH]1 | 19% | -2% | 0% | -4% | -2% | 0%
O=C(COC(=O)/C=C/c1ccc2c(c1)OCO2)Nc1ccccc1 | 0% | 6% | -7% | -10% | 4% | 21µM*
O=C(/C=C/N1CCOCC1)c1ccc(-c2ccccc2)cc1 | ? | 17% | -4% | 1.8µM* | 3.2µM* | 11µM*
